Data: article PMC4336329 (PLoS ONE, 2015)
Screen size: about 310,000 compounds; about 14,000 (4.5%) showed an effect of 50% or more. The effect is printed as a negative number. For the sample, strong results were picked, then their nearest neighbours and some compounds at random.

What follows are compounds tested against human ether-à-go-go-related gene (hERG) potassium channel (human, UniProt Q12809) (assay: primary screen, population patch clamp on CHO cells stably expressing hERG; higher = less effect of the substance).
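Note: peak tail current of the secondary pulse compared with the same well before compound.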

Sequence of human ether-à-go-go-related gene (hERG) potassium channel (Q12809 whole entry, looked up): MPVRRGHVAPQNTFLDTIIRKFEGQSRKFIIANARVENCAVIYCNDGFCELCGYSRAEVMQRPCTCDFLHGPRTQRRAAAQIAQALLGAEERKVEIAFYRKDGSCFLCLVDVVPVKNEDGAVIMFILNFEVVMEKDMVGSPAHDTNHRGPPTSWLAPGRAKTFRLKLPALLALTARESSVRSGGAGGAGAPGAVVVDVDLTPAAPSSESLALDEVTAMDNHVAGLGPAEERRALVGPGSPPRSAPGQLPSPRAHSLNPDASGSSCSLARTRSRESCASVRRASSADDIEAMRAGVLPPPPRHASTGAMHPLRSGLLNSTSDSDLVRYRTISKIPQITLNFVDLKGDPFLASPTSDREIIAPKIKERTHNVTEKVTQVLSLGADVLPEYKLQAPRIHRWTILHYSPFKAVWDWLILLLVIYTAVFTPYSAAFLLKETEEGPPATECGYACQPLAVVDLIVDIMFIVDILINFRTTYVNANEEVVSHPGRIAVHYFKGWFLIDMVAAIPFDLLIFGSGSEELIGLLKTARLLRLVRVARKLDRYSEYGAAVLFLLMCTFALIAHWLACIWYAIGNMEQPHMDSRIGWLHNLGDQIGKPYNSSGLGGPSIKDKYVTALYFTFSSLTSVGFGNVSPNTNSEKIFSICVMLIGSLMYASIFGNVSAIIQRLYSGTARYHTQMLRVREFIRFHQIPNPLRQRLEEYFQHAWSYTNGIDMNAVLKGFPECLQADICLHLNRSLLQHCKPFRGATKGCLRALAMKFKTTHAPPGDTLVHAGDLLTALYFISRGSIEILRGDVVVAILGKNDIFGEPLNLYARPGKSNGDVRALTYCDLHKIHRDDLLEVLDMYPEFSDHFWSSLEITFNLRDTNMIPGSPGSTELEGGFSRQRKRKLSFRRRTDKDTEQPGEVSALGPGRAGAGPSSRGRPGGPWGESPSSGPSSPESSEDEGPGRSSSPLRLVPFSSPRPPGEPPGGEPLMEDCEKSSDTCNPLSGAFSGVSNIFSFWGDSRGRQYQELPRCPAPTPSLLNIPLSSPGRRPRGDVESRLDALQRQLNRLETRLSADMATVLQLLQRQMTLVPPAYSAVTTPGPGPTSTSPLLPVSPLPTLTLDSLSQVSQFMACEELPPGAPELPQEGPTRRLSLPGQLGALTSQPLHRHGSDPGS

Structure (SMILES)	hERG current change (%, negative = inhibition) at 10uM
COc1ccc(-n2cc(CNCC3CC(=O)N(C4CC4)C3)c(-c3ccccc3Cl)n2)cc1 (stereo not drawn)	-13.4%
CC(C)(C)n1nnnc1C(c1ccc(Cl)cc1)N(Cc1cccnc1)Cc1ccco1 (stereo not drawn)	-14.7%
CCN1CCN(Cc2cccnc2)CC1	17.1%
O=C(COC(=O)C12CC3CC(CC(C3)C1)C2)Nc1ccc([N+](=O)[O-])cc1Br	8.64%
CC[C@@]1(O)C(=O)OCc2c1cc1n(c2=O)Cc2cc3c(CN(C)C)c(O)ccc3nc2-1.Cl	13.6%
Cc1nn(Cc2ccc(Cl)cc2)c(C)c1NC(=O)c1cc(-c2ccc3c(c2)OCO3)on1	-3.11%
CCC1CCCN1Cn1cnc2c([nH]c3ccc(OC)cc32)c1=O (stereo not drawn)	-62.6%
CCn1c(COc2ccccc2)nnc1SCC(=O)C(C)(C)C	-14.2%
CCC(C)c1ccc(NC(=S)NC(C)C2CCCO2)cc1 (stereo not drawn)	-6.84%
Cc1ccc2oc(=O)c3cc(C(=O)NCCCN4CCc5ccccc5C4)sc3c2c1	-6.63%
CN(C)c1ccc(-c2sc(Nc3ccccc3)n[n+]2-c2ccc(F)cc2)cc1.[Cl-]	-73.1%
CCC(C)N(CCNC(=O)CC1Oc2ccc(C)cc2NC1=O)C1CCCCC1 (stereo not drawn)	-71.5%
Cc1ccc(C(=O)c2ccccc2C(=O)OCC(=O)NCCc2ccc(Cl)cc2Cl)cc1	-9.96%
O=[N+]([O-])c1ccc(NCCNCCOc2nonc2-c2ccccc2)c([N+](=O)[O-])c1	-68.6%
Cc1cc(Nc2cccc(Cl)c2)c2ccccc2n1	-68.8%
CC(c1nc2ccccc2c(=O)[nH]1)N1CCN(C)CC1 (stereo not drawn)	-5.2%
O=C(Nc1ccccc1)NC1(C(=O)N2CCN(C(=O)c3ccco3)CC2)CCCCC1	0.526%
O=C(c1cc2cc(F)ccc2[nH]1)N1CCN(Cc2ccc3c(c2)OCO3)CC1	-0.31%
Cc1nc(CN(C)C(=O)c2ccccc2OC2CCN(S(C)(=O)=O)CC2)cs1	3.35%
Cc1cc(C(F)F)n2ncc(C(=O)NCCc3ccccc3Cl)c2n1	-56.7%
CC1CCN(S(=O)(=O)c2ccc3c(c2)N(CC(=O)NCCCN2CCCC(C)C2)C(=O)CO3)CC1 (stereo not drawn)	-8.35%
COCCNCC(=O)Nc1ccc(OC(F)(F)F)cc1.Cl	-33.9%
CCc1nc(N2CCN(C(C)=O)CC2)c2c3c(sc2n1)CCCC3	-20.1%
COc1cc(/C=C2/N=C(C3CCCCC3)OC2=O)cc(OC)c1OC	-17.5%
O=C1C2CCCCN2C(=O)N1CCCCN1CCN(c2ccc(F)cc2)CC1 (stereo not drawn)	-44%
CC(C)(C)c1ccc(C(=O)N/C(=C\c2cccc([N+](=O)[O-])c2)C(=O)Nc2cccc(C(=O)O)c2)cc1	12.7%
Cc1ccc(S(=O)(=O)c2cc3c(=O)n4ccccc4nc3n(C3CCCCC3)c2=N)cc1	-5.93%
O=C(Nc1ccc(F)c([N+](=O)[O-])c1)C1CC(=O)N(Cc2ccccc2)C1 (stereo not drawn)	-34.4%
O=C(c1cn(-c2ccccc2)nc1-c1ccc(Cl)s1)N1CCOCC1	-20.9%
COc1ccc(C(=O)N2CCN(c3ccc(C(C)=O)cc3F)CC2)cc1S(=O)(=O)NC1CC1	-37.5%
